Among the data in PubChem BioAssay AID2803 (The Scripps Research Institute Molecular Screening Center, 2010) are inhibition values, retold here.

Structures are written as SMILES. Among all 2,000 compounds or so, about 1,300 (65%) were called active. The set was probably picked from earlier hits. The list is a sample of the results. Values without a mark were called inactive. Cut-off read from the data, not from the text of the source: active = inhibition above about 43%; inactive = the rest.

In this test the target is Prolyl endopeptidase-like (Homo sapiens) (UniProt Q4J6C6). Nature of the test: human PREPL enzyme inhibitors, confirmation, biochemical, fluorescence polarization (AID 2803).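 Note: 0% = protein with DMSO and 100% = wells lacking protein.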 The following applies: recombinant PREPL, fluorescence polarization activity probe; at 5.96 µM; hits give high values.
Sequence of Prolyl endopeptidase-like (Homo sapiens) (Q4J6C6 whole entry, looked up): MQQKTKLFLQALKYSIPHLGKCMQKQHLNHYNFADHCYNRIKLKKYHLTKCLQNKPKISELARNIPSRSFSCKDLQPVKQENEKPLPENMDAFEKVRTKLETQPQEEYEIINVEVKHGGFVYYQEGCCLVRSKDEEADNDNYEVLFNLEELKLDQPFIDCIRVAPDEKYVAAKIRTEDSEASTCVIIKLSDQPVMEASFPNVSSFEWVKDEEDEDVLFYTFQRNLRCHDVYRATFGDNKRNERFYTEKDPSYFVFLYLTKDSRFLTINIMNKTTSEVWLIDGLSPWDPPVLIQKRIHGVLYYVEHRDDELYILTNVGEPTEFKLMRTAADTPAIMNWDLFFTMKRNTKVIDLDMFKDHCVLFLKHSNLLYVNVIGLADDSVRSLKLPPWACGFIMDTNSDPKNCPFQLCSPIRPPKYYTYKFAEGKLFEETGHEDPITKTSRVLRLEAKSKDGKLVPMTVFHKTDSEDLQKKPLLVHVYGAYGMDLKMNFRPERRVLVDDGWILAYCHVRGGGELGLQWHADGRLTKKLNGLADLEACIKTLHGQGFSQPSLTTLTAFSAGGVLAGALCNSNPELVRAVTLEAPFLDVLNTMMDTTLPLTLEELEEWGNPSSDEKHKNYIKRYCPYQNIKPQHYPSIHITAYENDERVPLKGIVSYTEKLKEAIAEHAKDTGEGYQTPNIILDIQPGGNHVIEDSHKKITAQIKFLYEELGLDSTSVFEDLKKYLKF
On to `Cc1ccc(N2CCN(C3=NC(=O)/C(=C\c4cccs4)S3)CC2)cc1`, for which the inhibition is 44.4% (active).

As to `C[N+](C)(CCCCCC[N+](C)(C)CCCN1C(=O)c2cccc3cccc(c23)C1=O)CCCN1C(=O)c2cccc3cccc(c23)C1=O`, the inhibition is 56% (active).

Consider `O=C(NCc1ccccn1)c1ccc2nc(-c3ccco3)c(-c3ccco3)nc2c1`, for which the inhibition is 39.2%.

With `CC(C)CCNc1nc(N2CCCC2)c2c(c1C#N)CCN(C)C2`, the inhibition was 49% (active).

Regarding `CC1CCN(C(=O)c2ccc3c(c2)NC(=O)CN3)CC1`, the inhibition was 12.2%.

With `Oc1c(CN2CCCC2)cc(COCc2ccccc2)c2cccnc12`, the inhibition was 69.6% (active).

In the case of `CC(=O)N1CCN(c2ccc(NCc3ccc(C(C)C)cc3)cc2)CC1`, the inhibition was 61.9% (active).

For `O=C1N=C(N2CCc3ccccc3C2)S/C1=C\c1ccc(O)cc1`, the inhibition is 48.4% (active).

Take `CC[C@@H](C)[C@@H]1CN([C@@H](C)CN2CCC[C@H]2CN2C(N)=NC[C@H]2C(C)C)C(=N)N1CCc1ccc(Cl)c(Cl)c1`: the inhibition was 66.1% (active).

Take `COc1cc2c(cc1O)[C@H](Cc1ccc(Oc3cc(C[C@@H]4NCCc5cc(OC)c(O)cc54)ccc3O)cc1)NCC2`: the inhibition was 37.1%.

Regarding `CCN1/C(=C\c2ccc3ccccc3[n+]2CC)Sc2cc(C)ccc21`, the inhibition is 61.6% (active).

For `O=C(c1cc(C(=O)N2CCN(c3ccc(F)cc3)CC2)cc([N+](=O)[O-])c1)N1CCN(c2ccc(F)cc2)CC1`, the inhibition is 47.8% (active).

As for `COCCN(CCOC)c1nc(N)c2c(N)nc3c(c2c1C#N)CC(=O)N3Cc1ccc(Cl)cc1`, the inhibition was 19.2%.

Take `Cc1nc([N+](=O)[O-])nn1C12CC3CC(CC(Br)(C3)C1)C2`: the inhibition is 8.94%.

Consider `CCN(CC)c1ccc2cc(C(N)=O)/c(=N\NC(=O)c3ccncc3)oc2c1`, for which the inhibition is 56.2% (active).

`COc1ccc(NC(C)=O)cc1NC(=O)CN1CCN(C2c3ccccc3-c3ccccc32)CC1`: the inhibition was 37.7%.

On to `Cc1ccc(C2CC(c3cccc(C)c3)n3nc(N)nc3N2)cc1` (stereo unspecified), for which the inhibition is 53.7% (active).

Take `COc1ccc2cc(C(=O)C3CCCN(C(=O)c4sc(C)nc4C)C3)ccc2c1` (stereo unspecified): the inhibition was 31.8%.

As to `Cc1ccc(Nc2ccccc2N)cc1`, the inhibition was 32.1%.

With `C#CCOCCOCCOCCNc1nc(N2CCN(C(=O)CCCCCCCCCCNC(=O)Cn3cc(CCCCCN)nn3)CC2)nc(N2CCN(C(=O)CCCCCCCCCCNC(=O)[C@H](CO)n3cc(CCCSC)nn3)CC2)n1`, the inhibition is 63.1% (active).

On to `CCN1C(=O)/C(=C\N2CCN(c3ccccc3)CC2)SC1=S`, for which the inhibition is 54.7% (active).

For the compound `O=C1c2ccccc2C(=O)c2c1cccc2N1CCN(C/C=C/c2ccccc2)CC1`, the inhibition was 80.7% (active).

As for `CCOc1ccc2nc(N3CCCN(C(=O)Nc4ccccc4C)CC3)c(C#N)cc2c1`, the inhibition is 43.9% (active).

In the case of `CN1CCN(c2ccc(NC(=O)COc3ccc(Cl)cc3Cl)cc2)CC1`, the inhibition is 58% (active).

For the compound `O=C(NNc1c2ccccc2nc2ccccc12)c1cc2ccccc2cc1O`, the inhibition is 23.9%.

On to `O=C1N[C@H](Cc2c[nH]c3ccccc23)COC(=O)[C@H](Cc2ccc(F)cc2)C/C=C\C[C@H]1CC(=O)N(CCO)Cc1ccccc1`, for which the inhibition was 34.5%.

For `COC(=O)[C@H]1[C@H]2C[C@H]3c4[nH]c5ccccc5c4CCN3C[C@@H]2CC[C@@H]1O`, the inhibition is 22.4%.

In the case of `CCN1/C(=C/c2ccc3ccc(C)cc3[n+]2CC)Sc2ccccc21`, the inhibition is 52.8% (active).

On to `Cc1ccc(NS(=O)(=O)c2ccc(N/N=C/c3ccccc3OCC(=O)O)c([N+](=O)[O-])c2)c(C)c1`, for which the inhibition was 46.4% (active).

As to `Nc1c(C(=O)c2cccs2)sc2nsc(SCCN3CCCCC3)c12`, the inhibition is 54.6% (active).

As to `CC(=O)Nc1ccc(S(=O)(=O)Nc2ccc(N3CCCCC3)cc2)cc1`, the inhibition was 46.4% (active).

On to `COC(=O)Cc1nc2ccccc2[nH]1`, for which the inhibition was 7.22%.

`O=C(N/N=C/c1cccnc1)c1cc2ccccc2cc1O`: the inhibition is 5.89%.

Consider `CC(C)n1cnc2c(NCc3ccccc3)cc(OCC3CCN(C)CC3)cc21`, for which the inhibition is 54.1% (active).

Turning to `C[C@@H](CN1CCC[C@H]1CN1C(N)=NC[C@@H]1Cc1ccccc1)N1C[C@@H](Cc2ccccc2)N(CCCC2CCCC2)C1=N`, the inhibition is 42.6%.

`Cn1c(CCN2CCCCCC2)nc2cc(NC(=O)Nc3ccccc3)ccc21`: the inhibition is 38.1%.

`O=C(OCC(=O)N1CCN(c2ccccc2)CC1)c1ccc([N+](=O)[O-])s1`: the inhibition is 22.6%.

Consider `Oc1ccc2ccccc2c1N=Nc1nccs1`, for which the inhibition was 40.4%.

`Nc1ccc(Nc2ccccc2)cc1`: the inhibition was 29.3%.

As to `N#C/C(=C/c1ccc(N2CCCCC2)o1)C(=O)NCCc1c[nH]c2ccccc12`, the inhibition is 78.5% (active).

On to `COc1ccc2cc1Oc1ccc(cc1)C[C@H]1c3cc(c(OC)cc3CCN1C)Oc1c(O)c(OC)cc3c1[C@H](C2)N(C)CC3`, for which the inhibition is 55.2% (active).

For the compound `CNCC[C@H](Oc1ccc(C(F)(F)F)cc1)c1ccccc1`, the inhibition was 55.1% (active).

Take `CC(C)(C)Nc1nc(-c2ccccn2)nc2ccccc12`: the inhibition is 62.5% (active).

Regarding `Cc1ccc(OCC(=O)Nc2ccc(N3CCN(C(=O)c4ccco4)CC3)cc2)c(C)c1`, the inhibition is 52.6% (active).

Turning to `Cc1ccccc1OCC(=O)Nc1ccc(N2CCN(C(=O)C(C)C)CC2)c(Cl)c1`, the inhibition is 42.7%.

As for `CCC(CO)Oc1cc(NCc2ccccc2)c2ncn(C3CCCC3)c2c1` (stereo unspecified), the inhibition was 12%.
